DAT uptake mod: modulates human dopamine transporter uptake under cocaine; Q01959; LLC-PK1 hDAT cells, [14C]-dopamine uptake with cocaine IC80; actives deviate in either direction; B-score at 10 µM; 1.3% of 110,000 active;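 active = Z score or B-score, a plate-position-corrected score, falls beyond the plate's 99.7% confidence bounds, in either direction; inactive = both scores lie inside the 99.7% bounds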;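 also: scored against the spread of the other compound wells on the same plate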
CYP2C19 activ: cytochrome P450 2C19 (human) activation; recombinant CYP2C19, luciferin-H EGE luminescence; active compounds read high; 0 = fully inhibited enzyme, 1 = untreated enzyme; activation factor at 5 µM; 96,000 tested, under 10 active;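 active = activation factor of at least 2 at 5 µM in the primary screen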;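 also: 0 = wells with 2.5 mM tranylcypromine and 1 = vehicle-only wells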
D1 allo mod: allosteric modulators of human D1 dopamine receptor; P21728; HEK293 D1, CRE-luciferase, dopamine EC30 potentiation; actives deviate in either direction; B-score at 10 µM; 5.9% of 58,000 active;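 active = luminescence count or its row- and column-corrected plate score outside the 99.7% band of the plate's sample wells, on either side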
Target sequence (P21728 whole entry, looked up): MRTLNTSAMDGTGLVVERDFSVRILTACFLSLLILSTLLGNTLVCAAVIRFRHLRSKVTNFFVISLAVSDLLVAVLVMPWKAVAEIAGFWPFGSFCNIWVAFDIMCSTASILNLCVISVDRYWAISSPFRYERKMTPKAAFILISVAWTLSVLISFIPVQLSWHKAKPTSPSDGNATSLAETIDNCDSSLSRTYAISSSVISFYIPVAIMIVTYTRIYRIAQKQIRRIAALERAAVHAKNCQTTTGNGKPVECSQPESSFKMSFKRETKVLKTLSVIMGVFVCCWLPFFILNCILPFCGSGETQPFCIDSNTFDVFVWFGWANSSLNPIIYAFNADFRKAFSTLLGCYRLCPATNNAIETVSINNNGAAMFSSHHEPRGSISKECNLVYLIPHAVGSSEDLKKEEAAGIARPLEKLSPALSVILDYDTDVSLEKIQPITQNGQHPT
CYP2C9 act: increases human cytochrome P450 2C9 activity; P11712; 1.4% of 96,000 active; recombinant CYP2C9, luciferin-H conversion, luminescence; active compounds read high; factor 1 = untreated enzyme, 0 = blocked; activation factor at 5 µM;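 active = activation factor of 2 or more for CYP2C9 at a 5 µM dose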;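 also: 0 = sulfaphenazole-blocked wells and 1 = vehicle-only wells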
CYP2C19 inh: blocks human cytochrome P450 2C19; P33261; CYP2C19 Supersomes, luciferin-H EGE luminescence, 30 min; inhibition, % at 5 µM; 21% of 96,000 active; AID 778;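 active = CYP2C19 inhibition above a set limit at 5 µM in the primary screen, cut at about 50% in these data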;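 also: plate controls were negative control wells for no effect and 2.5 mM tranylcypromine positive control for full effect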
CYP2C9 inh: blocks human cytochrome P450 2C9. P11712. CYP2C9 Supersomes, luciferin-H conversion, luminescence. inhibition, % at 5 µM. 20% of 96,000 active. AID 777;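 active = blocking of liver enzyme CYP2C9 beyond about 50% at 5 µM, limit read from the data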
The depositor's hits bear a star; · = not tested or not shown. This is a sample that favours compounds with a hit; in the whole collection about 28% have one here.

SMILES | DAT uptake mod | CYP2C19 activ | D1 allo mod | CYP2C9 act | CYP2C19 inh | CYP2C9 inh
O=C(CN1C(=O)c2ccccc2S1(=O)=O)NCCSCc1ccco1 | -0.839 | 1 | · | 0.7 | 2.8 | 26.3
COc1ccc(C2C(C(C)=O)=C(C)N=c3s/c(=C\c4cc(C)n(C)c4C)c(=O)n32)c(OC)c1 (stereo not drawn) | 0.0114 | 0.7 | 0.157 | 0.6 | 32.1 | 41.8
C=CCOC(=O)c1[nH]c2c(c1C)C(=O)CC(c1ccco1)C2 (stereo not drawn) | -1.05 | 0 | 1.24 | 0.2 | 95.8* | 79.5*
O=S(=O)(Nc1cccc2cccnc12)c1ccc(S(=O)(=O)N2CCCC2)cc1 | 2.31 | 0.5 | -0.199 | 0.7 | 45.4 | 30.2
Nc1cc2c(cc1C(=O)c1ccc(Cl)cc1)OCCO2 | 1.37 | 0.4 | · | 0.3 | 60.9* | 70.3*
Cc1ccc2c(c1)nnn2C1CCN(C(=O)C2CCCCC2)CC1 | -0.311 | 0.1 | · | 0.4 | 90.7* | 60.9*
O=C(NC(=S)NNC(=O)c1cccs1)c1ccc(Br)o1 | -0.662 | 1 | · | 0.5 | -3.9 | 45.5
C=C1CCN([C@@H](CC(C)C)C(=O)Nc2ccc(OC)cc2)S(=O)(=O)c2ccccc21 | 0.902 | · | · | · | · | ·
Cn1cc(CC(=O)N2CCN(c3ccc(Cl)cc3)CC2)c2ccccc21 | 0.573 | 0.3 | 1.35 | 2.1* | 70.6* | -105.2
O=C1CC(Nc2ccc(N3CCOCC3)cc2)C(=O)N1CCc1ccccc1 (stereo not drawn) | 0.324 | 0.8 | · | 0.8 | 24.8 | 23.2
Cc1sc(-n2c(C)cc(C=O)c2C)c(C(=O)O)c1C | -1.6 | 1.1 | · | 0.9 | -7.5 | 8.0
CCC(C)NCCOCCSc1ccc(Cl)cc1 (stereo not drawn) | -0.284 | 0.7 | · | 0.8 | 32.9 | 18.2
O=C(COc1ccc(S(=O)(=O)N2CCCC2)cc1)NCCC1=CCCCC1 | 0.739 | 0.6 | -0.00602 | 0.1 | 42.8 | 85.8*
CCc1nc(-c2ccc(C)nc2OC)no1 | 0.605 | 1.1 | · | 1.1 | -10.6 | -7.1
COc1ccc(C2C(=O)N(C3CCCCC3)CC(=O)N2CCc2ccccc2)cc1OC (stereo not drawn) | -0.143 | 0.9 | 1.32 | 0.7 | 7.3 | 26.0
Cc1cc(C(=O)OCC(=O)c2ccc(Br)s2)no1 | 0.185 | 0.8 | -0.0713 | 0.3 | 17.2 | 65.7*
CCC(=O)N1CCc2cc(Br)cc(S(=O)(=O)CCC(=O)NCCc3ccccc3)c21 | -0.129 | 0.7 | · | 0.3 | 29.1 | 71.5*
CC(C)c1ccc(-c2noc(C3CCCN(C(=O)c4ccc(F)cc4F)C3)n2)cc1 (stereo not drawn) | -0.919 | 0.2 | -0.0718 | 0.1 | 81.8* | 90.1*
CCN(CC)C(=O)Cn1cc(/C=C(\C#N)C(=O)N2CCN(c3ccccc3)CC2)c2ccccc21 | -0.555 | 0.3 | · | 0.4 | 71.3* | 56.4*
COC(=O)c1ccc(CSc2nc3ccccc3s2)o1 | -1.25 | 0.1 | · | 0.6 | 94.7* | 42.4
CCCn1c(SCC(=O)NCc2ccccc2)nnc1-c1ccncc1 | -0.563 | 0.8 | · | 1 | 15.5 | 2.4
COc1ccc(OC)c(NC(=O)Cn2cccc2)c1 | 0.0876 | 0.7 | -0.408 | 0.7 | 28.3 | 30.3
Cc1cc(=O)oc2ccc(OCC(=O)N3CCc4ccccc43)cc12 | -0.019 | 0.8 | · | 0.3 | 15.3 | 72.2*
CCn1cnc2sc(-c3ccccc3)cc2c1=O | -0.506 | 0.6 | -0.0615 | 0.3 | 44.4 | 71.0*
O=C(C1CC1)N1CCc2cc(Br)cc(S(=O)(=O)NCc3ccco3)c21 | 0.403 | 0.8 | -0.199 | 1 | 15.4 | -2.5
SMILES | DAT uptake mod | CYP2C19 activ | D1 allo mod | CYP2C9 act | CYP2C19 inh | CYP2C9 inh
COc1ccc(C(=O)Nc2ccc(Cl)cc2C(=O)NCc2ccco2)cc1OC | -0.00677 | 0.7 | -0.102 | 0.4 | 28.7 | 62.7*
COc1ccccc1C(=O)Nc1ccc(S(=O)(=O)N2CCOCC2)cc1 | 0.541 | 0.8 | 0.262 | 5.2* | 16.2 | -417.9
CC1(C)[C@@H](O)CC[C@]2(C)C3C(O)C=C4[C@H]5C[C@@](C)(CO)CC[C@]5(C)CC[C@]4(C)[C@]3(C)CC[C@@H]12 (stereo partly drawn) | 0.445 | · | · | · | · | ·
CCNc1nc(Oc2ccccc2)nc(OC(C)C(=O)OCC)n1 (stereo not drawn) | 0.719 | · | · | · | · | ·
C[C@@H]1CCC[C@@]2(O[C@@H](CCO)C[C@H](O)[C@H]2O)O1 | -0.359 | · | · | · | · | ·
OCC12COC(c3ccccc3)N1C(c1ccccc1)OC2 (stereo not drawn) | 0.38 | 0.3 | -0.493 | 0.5 | 69.4* | 46.6
O=C(N[C@@H](Cc1ccccc1)C(=O)OCc1ccccc1)c1nc[nH]c1C(=O)NCc1ccccc1 | 1.61* | · | · | · | · | ·

Screening results as filed in PubChem BioAssay.
